ALDH1A1 inh – qHTS Assay for Inhibitors of Aldehyde Dehydrogenase 1 (ALDH1A1). AID 1030, 2008. Purified ALDH1A1, NADH fluorescence, propionaldehyde substrate. Potency, µM (doses to about 75.3 µM), actives largely listed as inhibitors. Aldehyde dehydrogenase 1A1 (Homo sapiens), P00352. 220,000 compounds, 7.3% hits; active = well fitted inhibition curve with a large enough effect, not every such curve was filed as active; inconclusive = small, poorly fitted or top-dose-only effect, or another doubt; inactive = no such curve, though single readings can be large or run the other way
Target sequence (P00352 whole entry, looked up): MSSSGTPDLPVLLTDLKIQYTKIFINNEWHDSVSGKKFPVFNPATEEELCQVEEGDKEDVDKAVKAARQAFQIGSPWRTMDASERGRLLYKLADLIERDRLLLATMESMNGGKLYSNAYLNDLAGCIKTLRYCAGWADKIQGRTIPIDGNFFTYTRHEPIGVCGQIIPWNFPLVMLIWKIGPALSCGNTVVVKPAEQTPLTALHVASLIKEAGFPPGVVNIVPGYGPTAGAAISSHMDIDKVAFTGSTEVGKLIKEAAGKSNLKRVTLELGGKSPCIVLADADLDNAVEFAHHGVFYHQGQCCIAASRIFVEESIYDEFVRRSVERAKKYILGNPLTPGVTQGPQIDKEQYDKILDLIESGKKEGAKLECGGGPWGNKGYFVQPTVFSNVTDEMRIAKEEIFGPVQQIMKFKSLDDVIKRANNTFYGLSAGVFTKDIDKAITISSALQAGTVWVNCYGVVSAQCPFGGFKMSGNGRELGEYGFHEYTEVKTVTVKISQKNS
PLK1 PBD inh – qHTS for Inhibitors of PLK1-PDB (polo-like kinase 1 - polo-box domain): Primary Screen | 360,000 compounds, 2.8% hits | Serine/threonine-protein kinase PLK1 (Homo sapiens), P53350 | Plk1 PBD binding of FITC phosphopeptide, fluorescence polarization | Potency, µM, usual class: inhibitors; also: series mostly up to about 57 µM; nearly all actives have a fitted effect of over 65% in size
RORgamma inh – qHTS for inhibitors of ROR gamma transcriptional activity; Nuclear receptor ROR-gamma (Mus musculus), P51450; Drosophila S2 Gal4-RORgamma UAS-luciferase reporter, 20 h; Potency, µM (top dose mostly 53.6 µM), usual class: inhibitors; 310,000 compounds, 5.4% hits; AID 2551, 2010; also: nearly all actives have a fitted effect of over 60% in size
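Read-out: Photinus luciferase luminescence; inhibitors lower reporter signal. Insect Schneider cells with Gal4-ROR gamma fusion under metallothionein promoter, UAS reporter; 700 uM final copper sulfate induction, 20 hr, ambient temperature.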
VP16 counter – VP16 counterscreen qHTS for inhibitors of ROR gamma transcriptional activity. Drosophila S2 Gal4-VP16 UAS-luciferase, luminescence, 20 h. Potency, µM (top dose mostly 53.6 µM), most hits filed as inhibitors. 310,000 compounds, 3.5% hits;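 also: Gal4-VP16 expression switched on by copper sulfate through the metallothionein promoter; nearly all actives have a fitted effect of over 50% in size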
Sfp PPTase inh – qHTS Assay for Inhibitors of Bacillus subtilis Sfp phosphopantetheinyl transferase (PPTase). 4'-phosphopantetheinyl transferase ffp (Bacillus subtilis), Q9F4F7. Biochemical Sfp PPTase activity, qHTS. Potency, µM, actives largely listed as inhibitors. 310,000 compounds, 3.5% hits;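 also: the enzyme is Sfp with the accession as filed and its product quenches rhodamine fluorescence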
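Reaction rates are the 30-min fluorescence difference (ex 525, em 598 nm) in wells containing 15 nM Sfp, 5 uM rhodamine-CoA and 12.5 uM BHQ-2-YbbR at pH 7.6 with 10 mM MgCl2.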
Numbers stand for hits; - = inactive; ? = inconclusive; . = no result given; ! = a repeat was not active; [ ] = another dose, or the depositor's remark. In the library only some 12% were active in any assay of this set; here they are far more common. Unless noted, calls follow the shape of the dose curve; as a rule, active = well fitted curve in the direction sought with a large enough effect; inconclusive = small, poorly fitted or top-dose-only effect, or another doubt; inactive = no such curve, though single readings can be large; an effect the other way counts as inactive or inconclusive.

SMILES	ALDH1A1 inh	PLK1 PBD inh	RORgamma inh	VP16 counter	Sfp PPTase inh
O=C(/C=C/C(=O)Oc1ccccc1C(=O)O)Oc1ccccc1C(=O)O	-	.	-	-	-
CC(C)(C)c1cnnn1-c1ccc(-c2csc(N)n2)cc1	18µM	-	-	-	-
CCOc1ccc(N2C(=O)CC(Sc3n[nH]c(-c4ccccc4)n3)C2=O)cc1 (stereo not drawn)	0.45µM	?	?	?	?
Cc1ccc(CNC(=O)[C@H](C)[C@H]2C[C@]2(C)[C@H](NC(=O)OCc2ccccc2)c2ccccc2)o1	14.1µM!	-	?	?	50.1µM
CCCCNC(=S)N(C)/N=C/c1c(F)cccc1F	-	-	-	-	-
CN1CCN(c2ccc(S(=O)(=O)N3CCCCC3)cc2NC(=O)c2cccc([N+](=O)[O-])c2)CC1	-	-	-	-	-
Cc1ccc(NC(=S)NCc2cccn2C)cc1	-	-	4µM	?	-
CC1=NOC(=O)/C1=C/c1ccc(O)c(Br)c1	.	?	?	?	-
CC(=O)c1ccc(NC(=S)NC(=O)/C=C/c2ccccc2)cc1	.	-	-	-	-
CC[C@H](C)[C@H](NC(=O)[C@H](CCC(=O)O)NC(=O)[C@@H](N)CO)C(=O)N[C@@H](CCC(N)=O)C(=O)N[C@@H](CC(C)C)C(=O)N[C@@H](CCSC)C(=O)N[C@@H](Cc1cnc[nH]1)C(=O)N[C@@H](CC(N)=O)C(=O)N[C@@H](CC(C)C)C(=O)NCC(=O)N[C@@H](CCCCN)C(=O)N[C@@H](Cc1cnc[nH]1)C(=O)N[C@@H](CC(C)C)C(=O)N[C@@H](C)C(=O)N[C@@H](CO)C(=O)N[C@H](C(=O)N[C@@H](CCC(=O)O)C(=O)N[C@@H](CCCNC(=N)N)C(=O)N[C@@H](CCSC)C(=O)N[C@@H](CCC(N)=O)C(=O)N[C@@H](Cc1c[nH]c2ccccc12)C(=O)N[C@@H](CC(C)C)C(=O)N[C@@H](CCCNC(=N)N)C(=O)N[C@@H](CCCCN)C(=O)N[C@@H](CCCCN)C(=O)N[C@@H](CC(C)C)C(=O)N[C@@H](CCC(N)=O)C(=O)N[C@@H](CC(=O)O)C(=O)N[C@H](C(=O)N[C@@H](Cc1cnc[nH]1)C(=O)N[C@@H](CC(N)=O)C(=O)N[C@@H](Cc1ccccc1)C(=O)O)C(C)C)C(C)C	.	.	-	-	-
CNC(=O)c1sc(=S)n(-c2ccc(OC)cc2)c1N	-	-	-	-	-
CC1(C)CC(=O)C2=C(C1)O[C@@]1(CCCCN3C(=O)c4ccccc4C3=O)Cc3ccccc3C2O1	.	.	-[10 µM]	-[10 µM]	-
CCN(CC)CCN1C(=O)C(O)=C(C(=O)c2cccs2)C1c1ccc(C)o1 (stereo not drawn)	22.4µM	-	-	-	-
Cc1ccccc1C(=O)Nc1nnc(-c2ccncc2)o1	-	-	2.82µM	5.01µM	-
CCCC/C=C/C(NC(=O)c1ccco1)c1ccccc1 (stereo not drawn)	3.55µM	.	-	-	-
N#Cc1ccc(Oc2c(Cl)cncc2Cl)cc1	.	-	-	-	-
O=C(/C=C/c1ccc([N+](=O)[O-])cc1)NCCc1ccccc1	-	17µM	-	-[10 µM]	-
Cc1nc(NC(=S)NC(=O)COc2ccccc2Cl)ccc1Br	-	-	7.1µM	7.1µM	-
COCCn1c(=O)c(CCc2ccccc2)nc2cnc(Oc3cccc(Cl)c3)nc21	14.1µM	.	?	-	-
CCN(CCN(C)C)C(=O)c1ccc2c(c1NCCO)C(=O)c1ccccc1C2=O	14.1µM	-	-	-	?
CN1CCc2nc(NC(=O)c3cccc(S(=O)(=O)N4CCc5ccccc54)c3)sc2C1	13µM	-	?	-	?
O=C(CCc1nnc(CCc2c[nH]c3ccccc23)o1)NC1CCC1	.	24µM	-	-	-
O=C(NC(NC(=S)Nc1ccc(Cl)cc1Cl)C(Cl)(Cl)Cl)c1cccc([N+](=O)[O-])c1 (stereo not drawn)	18µM	-	?	?	-
CCOC(=O)CC(S(=O)(=O)c1ccccc1)S(=O)(=O)c1ccccc1	.	26.7µM	.	.	.
CC[C@H](C)[C@H](NC(=O)[C@H](CC(C)C)NC(=O)[C@@H](N)CO)C(=O)NCC(=O)N[C@@H](CCCN=C(N)N)C(=O)N[C@@H](CC(C)C)C(=O)O	.	.	-	-	-
SMILES	ALDH1A1 inh	PLK1 PBD inh	RORgamma inh	VP16 counter	Sfp PPTase inh
O=C(Nc1ccc(Oc2ccc3ccccc3c2)cc1)c1ccco1	-	-	-	10µM	-
Cc1cc(Br)ccc1NC(=O)CN(C)C(=O)CCSc1ccc(F)cc1	.	26.7µM	.	.	.
O=C(CNC(=O)c1ccco1)OCC(=O)c1cccc2ccccc12	22.4µM	-	-	-	-
N/C(=N\OC(=O)c1cccc(F)c1)c1ccccn1	.	-	?	?	-
Cc1ccc(NC(=O)c2ccc(OC(=O)COc3ccc(Cl)cc3C)cc2)cc1	-	-	-	-	-
Cc1ccc(NC(=O)c2[nH]cnc2C(=O)NN)cc1	-	-	?	-	-
CC1CN(CCCSc2ccc(Cl)cc2)CC(C)O1 (stereo not drawn)	?	-	-	-	?

Screening results as filed in PubChem.
